Reference: PubChem BioAssay (NCATS)
Values joined by “and” are separate entries in the source; they are usually repeats but may differ in a detail not shown here. Equal values may be shown once. Inconclusive results are not listed. Active and inactive are the calls of the source. The call rests on the fitted dose curve; in most records, active means well fitted curve in the direction sought with a large enough effect; inconclusive means small, poorly fitted or top-dose-only effect, or another doubt; inactive means no such curve, though single readings can be large; an effect the other way counts as inactive or inconclusive.

Experiments:
[1] = molecular target: Cellular tumor antigen p53 (Homo sapiens) (UniProt P04637); assay: Primary qHTS for small molecule compounds that upregulate eGFP-tagged delta133p53alpha (in N-terminal) cells. (AID 2060322); conditions: NCI-H358 eGFP-delta133p53alpha fluorescence, 24 h; activation: hits give high values;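 further: 0% = DMSO vehicle and 100% = reference activator; nearly all actives have a fitted effect of over 75% in size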
Procedure, shortened: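 NCI-H358 cells pre-induced 24 h with 10 ng/ml doxycycline to express N-terminal eGFP-delta133p53alpha, then dosed 24 h at 37C without doxycycline; fixed, Hoechst-stained, GFP intensity by laser scanning cytometry, normalized to DMSO (0%) and 57.5 uM 5-azacytidine (100%).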

[2] = molecular target: Aldehyde dehydrogenase, mitochondrial (Homo sapiens) (UniProt P05091); assay: qHTS for Inhibitors of the Aldehyde Dehydrogenase Family (ALDH2) Primary screen (AID 2061308); conditions: ALDH2 enzyme inhibition qHTS, 1536-well; series mostly up to 56 µM;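 further: plate controls were vehicle for no effect and reference inhibitor for full effect; nearly all actives have a fitted effect of over 55% in size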
[3] = molecular target: Retinaldehyde dehydrogenase 3 (Homo sapiens) (UniProt P47895); assay: qHTS for Inhibitors of the Aldehyde Dehydrogenase Family (ALDH1A3) Validation screen (AID 2061312); conditions: ALDH1A3 enzyme inhibition qHTS validation, fluorescence; series mostly up to 84.7 µM; further: on the % scale 0 is the no-effect control and ±100 the full control effect; nearly all actives have a fitted effect of over 45% in size
[4] = molecular target: Retinaldehyde dehydrogenase 3 (Homo sapiens) (UniProt P47895); assay: qHTS for Inhibitors of the Aldehyde Dehydrogenase Family (ALDH1A3) Primary screen (AID 2061315); conditions: ALDH inhibition qHTS; series mostly up to 56 µM;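 further: plate controls were DMSO vehicle for no effect and reference inhibitor for full effect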
[5] = BET inhibitor-based combinations targeting novel dependencies in MECOM-rearranged (r) AML: SET-2 cell line (AID 2202231); conditions: SET-2 AML cells viability, CellTiter-Glo luminescence, 48 h; viability: hits give low values, concentration not given here; further: nearly all actives have a fitted effect of over 35% in size; further: potency means the concentration at half of the fitted maximal effect;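 on viability: plate controls were DMSO treated cells for no effect and wells without cells for full effect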
Procedure, shortened: (§1)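 Luminescent ATP readout (CellTiter-Glo) after 48 hr drug exposure gives viability. Curves span 11 concentrations and are normalized to DMSO and empty wells. Activity is reported as area under the curve and its Z-transform within each cell line.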

[6] = BET inhibitor-based combinations targeting novel dependencies in MECOM-rearranged (r) AML: OCI-AML3 cell line (AID 2202232); conditions: CellTiter-Glo luminescence, 48 h; Potency: OCI-AML3 viability; series mostly up to 46 µM; further: nearly all actives have a fitted effect of over 35% in size; further: potency means the concentration at half of the fitted maximal effect
Procedure, shortened: as §1

[7] = BET inhibitor-based combinations targeting novel dependencies in MECOM-rearranged (r) AML: MV-4-11 cell line (AID 2202233); conditions: MV-4-11 AML viability, CellTiter-Glo luminescence, 48 h; series mostly up to 46 µM; further: nearly all actives have a fitted effect of over 45% in size; further: potency means the concentration at half of the fitted maximal effect
Procedure, shortened: (§2)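 Luminescent ATP readout (CellTiter-Glo, 15 min at room temperature) after 48 hr drug exposure gave viability. Dose-response curves, normalized to DMSO and empty-well controls, were summarized as area under the curve and its mean-centred Z-score.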

[8] = BET inhibitor-based combinations targeting novel dependencies in MECOM-rearranged (r) AML: UCSD-AML1 cell line (AID 2202235); conditions: UCSD-AML1 AML cells viability, CellTiter-Glo, 48 h; series mostly up to 46 µM; further: nearly all actives have a fitted effect of over 40% in size; further: potency means the concentration at half of the fitted maximal effect
Procedure, shortened: as §2

[9] = BET inhibitor-based combinations targeting novel dependencies in MECOM-rearranged (r) AML: AML-194 cell line (AID 2202237; further: nearly all actives have a fitted effect of over 40% in size; further: potency means the concentration at half of the fitted maximal effect); conditions: AML-194 (MECOM-r AML) viability, CellTiter-Glo, 48 h; series mostly up to 46 µM
Procedure, shortened: as §1

[10] = BET inhibitor-based combinations targeting novel dependencies in MECOM-rearranged (r) AML: HNT-34 cell line (AID 2202234); conditions: HNT-34 AML viability, CellTiter-Glo luminescence, 48 h; series mostly up to 46 µM; further: nearly all actives have a fitted effect of over 35% in size; further: potency means the concentration at half of the fitted maximal effect
Procedure, shortened: as §2

[11] = BET inhibitor-based combinations targeting novel dependencies in MECOM-rearranged (r) AML: AML-191 cell line (AID 2202236; further: nearly all actives have a fitted effect of over 35% in size; further: potency means the concentration at half of the fitted maximal effect); conditions: AML-191 viability, CellTiter-Glo luminescence, 48 h; series mostly up to 46 µM
Procedure, shortened: as §1

Chain of Cellular tumor antigen p53 (Homo sapiens) (P04637 whole entry, looked up): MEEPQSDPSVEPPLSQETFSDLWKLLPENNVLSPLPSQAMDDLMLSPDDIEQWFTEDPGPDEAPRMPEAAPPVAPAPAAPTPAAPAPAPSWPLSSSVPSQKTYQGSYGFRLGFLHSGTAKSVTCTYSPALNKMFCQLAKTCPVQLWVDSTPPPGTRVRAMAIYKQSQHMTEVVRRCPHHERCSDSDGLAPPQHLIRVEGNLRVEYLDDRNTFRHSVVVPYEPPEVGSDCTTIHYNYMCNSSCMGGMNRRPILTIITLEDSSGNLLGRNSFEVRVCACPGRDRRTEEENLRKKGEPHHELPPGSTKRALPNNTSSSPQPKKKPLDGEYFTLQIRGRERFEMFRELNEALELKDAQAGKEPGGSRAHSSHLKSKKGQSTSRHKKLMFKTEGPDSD

CN(C)C1CCN(C(=O)c2ccc(NC(=O)Nc3nc(N4CCOCC4)nc(N4CCOCC4)n3)cc2)CC1
inactive: activation [1] -12.1% | Potency [2] | Potency [3] | Potency [4]
active: Potency [5] 5.25 µM | Potency [6] 0.132 µM | Potency [7] 0.105 µM | Potency [8] 0.296 µM | Potency [9] 0.59 µM

Cc1c(-c2ccnn2C)cc(C(=O)NCc2ccc(S(C)(=O)=O)cn2)c(=O)n1-c1cccc(C(F)(F)F)c1
inactive: activation [1] -2.86% and -5.25% | Potency [2] | Potency [3] | Potency [4] | viability [5] 103% | Potency [6] | Potency [7] | Potency [10] | Potency [8] | Potency [11] | Potency [9]

O=C(C(c1ccccc1)c1ccccc1)N1CCN(CC(O)COc2cccc3ncccc23)CC1 (configuration not stated)
inactive: activation [1] 4.77% | Potency [2] | Potency [3] | Potency [4]
active: Potency [5] 20.9 µM | Potency [6] 11.8 µM | Potency [7] 18.6 µM | Potency [11] 18.6 µM

Cc1cc2c(s1)Nc1ccccc1N=C2N1CCN(C)CC1
inactive: activation [1] -5.86% and 20.9% and -11.5% | Potency [2] | Potency [3] | Potency [4] | viability [5] 111% | Potency [6] | Potency [7] | Potency [10] | Potency [11] | Potency [9]

COc1cc(-c2nn(C3CCC(N4CCN(C(C)=O)CC4)CC3)c3ncnc(N)c23)ccc1NC(=O)c1cc2ccccc2n1C (configuration not stated)
active: Potency [5] 9.34 µM | Potency [6] 7.42 µM | Potency [7] 9.34 µM | Potency [10] 2.09 µM | Potency [11] 5.9 µM | Potency [9] 4.17 µM
inactive: activation [1] 17.1% | Potency [2] | Potency [3] | Potency [4]

Cc1[nH]c(/C=C2\C(=O)Nc3ccc(S(=O)(=O)N(C)c4cccc(Cl)c4)cc32)c(C)c1C(=O)N1CCN(C)CC1
inactive: activation [1] -19.1% | Potency [2] | Potency [3] | Potency [4]
active: Potency [5] 20.9 µM | Potency [6] 10.5 µM | Potency [7] 4.68 µM | Potency [10] 16.6 µM | Potency [11] 7.42 µM | Potency [9] 7.42 µM

CN(C)C1CCN(C(=O)c2ccc(NC(=O)Nc3ccc(-c4nc(N5CCOCC5)nc(N5CCOCC5)n4)cc3)cc2)CC1
inactive: activation [1] -0.955% | Potency [2] | Potency [3] | Potency [4]
active: Potency [5] 4.68 µM | Potency [6] 0.166 µM | Potency [7] 0.118 µM | Potency [10] 0.118 µM | Potency [8] 0.263 µM | Potency [9] 1.48 µM

CNC(=O)c1cccc(-c2ccc3c(N4CCOC[C@@H]4C)nc(N4CCOC[C@@H]4C)nc3n2)c1
active: Potency [6] 0.263 µM | Potency [7] 0.372 µM | Potency [8] 0.0661 µM
inactive: activation [1] 20% | Potency [2] | Potency [3] | Potency [4]

Fc1ccc(CNc2ncnc3ccc(F)cc23)cc1
inactive: activation [1] -0.393% and 5.25% | Potency [2] | Potency [3] | Potency [4] | Potency [8] | Potency [9]
active: Potency [6] 4.17 µM | Potency [10] 16.6 µM

CCC[C@H](N[C@H]1CCc2cc(F)cc(F)c2C1)C(=O)Nc1cn(C(C)(C)CNCC(C)(C)C)cn1
active: Potency [6] 11.8 µM
inactive: activation [1] -12.9% | Potency [2] | Potency [3] | Potency [4] | Potency [8] | Potency [9]

c1cc(OCCN2CCCCC2)cc(-c2n[nH]c3ccc(-c4ncn[nH]4)cc23)c1
active: Potency [7] 1.86 µM | Potency [10] 14.8 µM
inactive: activation [1] 5.89% and 12.9% | Potency [2] | Potency [3] | Potency [4]

C[C@@H](NC(=O)c1ncnc(N)c1Cl)c1ncc(C(=O)Nc2cc(C(F)(F)F)c(Cl)cn2)s1
inactive: activation [1] 19.6% | Potency [2] | Potency [3] | Potency [4]
active: Potency [10] 2.35 µM

C[C@@]1(C(=O)Nc2ccc(F)nc2)CCCN1c1nc(Nc2cc(C3CC3)[nH]n2)c2cccn2n1
active: Potency [6] 0.0742 µM | Potency [7] 2.95 µM | Potency [9] 1.48 µM
inactive: activation [1] 19.3% | Potency [2] | Potency [3] | Potency [4]

Cc1ccc(Nc2cc(-c3cccc(N4C(=O)c5ccccc5C4=O)c3)ncn2)cc1NS(C)(=O)=O
inactive: activation [1] 19.8% and 20% | Potency [2] | Potency [3] | Potency [4]
active: Potency [7] 10.5 µM

COCCCOc1ccnc(CS(=O)c2nc3ccccc3[nH]2)c1C (configuration not stated)
inactive: activation [1] -8.47% and 40% and -11.5% | Potency [2] | Potency [3] | Potency [4] | Potency [6] | Potency [10] | Potency [8] | Potency [11] | Potency [9]
